# Only a selection was taken, and hits are over-represented in it overall.
# Pf apPOL inh: Pf-apPOL inhibitors, biochemical, fluorescence. Recombinant Pf-apPOL, molecular beacon fluorescence, 1.5 h. inhibition, % at 10 µM. actives 0.25% (n = 210,000). AID 1794808, 2022
# mHTT CaM bind: mutant huntingtin-calmodulin interaction inhibitors – biochemical, AlphaScreen, primary screen; AlphaScreen His-mHTT/GST-CaM binding, luminescence; inhibition, % at 15 µM; P42858; actives 3.6% (n = 190,000); AID 1671202, 2021
# Target sequence (P42858 whole entry, looked up, change not shown): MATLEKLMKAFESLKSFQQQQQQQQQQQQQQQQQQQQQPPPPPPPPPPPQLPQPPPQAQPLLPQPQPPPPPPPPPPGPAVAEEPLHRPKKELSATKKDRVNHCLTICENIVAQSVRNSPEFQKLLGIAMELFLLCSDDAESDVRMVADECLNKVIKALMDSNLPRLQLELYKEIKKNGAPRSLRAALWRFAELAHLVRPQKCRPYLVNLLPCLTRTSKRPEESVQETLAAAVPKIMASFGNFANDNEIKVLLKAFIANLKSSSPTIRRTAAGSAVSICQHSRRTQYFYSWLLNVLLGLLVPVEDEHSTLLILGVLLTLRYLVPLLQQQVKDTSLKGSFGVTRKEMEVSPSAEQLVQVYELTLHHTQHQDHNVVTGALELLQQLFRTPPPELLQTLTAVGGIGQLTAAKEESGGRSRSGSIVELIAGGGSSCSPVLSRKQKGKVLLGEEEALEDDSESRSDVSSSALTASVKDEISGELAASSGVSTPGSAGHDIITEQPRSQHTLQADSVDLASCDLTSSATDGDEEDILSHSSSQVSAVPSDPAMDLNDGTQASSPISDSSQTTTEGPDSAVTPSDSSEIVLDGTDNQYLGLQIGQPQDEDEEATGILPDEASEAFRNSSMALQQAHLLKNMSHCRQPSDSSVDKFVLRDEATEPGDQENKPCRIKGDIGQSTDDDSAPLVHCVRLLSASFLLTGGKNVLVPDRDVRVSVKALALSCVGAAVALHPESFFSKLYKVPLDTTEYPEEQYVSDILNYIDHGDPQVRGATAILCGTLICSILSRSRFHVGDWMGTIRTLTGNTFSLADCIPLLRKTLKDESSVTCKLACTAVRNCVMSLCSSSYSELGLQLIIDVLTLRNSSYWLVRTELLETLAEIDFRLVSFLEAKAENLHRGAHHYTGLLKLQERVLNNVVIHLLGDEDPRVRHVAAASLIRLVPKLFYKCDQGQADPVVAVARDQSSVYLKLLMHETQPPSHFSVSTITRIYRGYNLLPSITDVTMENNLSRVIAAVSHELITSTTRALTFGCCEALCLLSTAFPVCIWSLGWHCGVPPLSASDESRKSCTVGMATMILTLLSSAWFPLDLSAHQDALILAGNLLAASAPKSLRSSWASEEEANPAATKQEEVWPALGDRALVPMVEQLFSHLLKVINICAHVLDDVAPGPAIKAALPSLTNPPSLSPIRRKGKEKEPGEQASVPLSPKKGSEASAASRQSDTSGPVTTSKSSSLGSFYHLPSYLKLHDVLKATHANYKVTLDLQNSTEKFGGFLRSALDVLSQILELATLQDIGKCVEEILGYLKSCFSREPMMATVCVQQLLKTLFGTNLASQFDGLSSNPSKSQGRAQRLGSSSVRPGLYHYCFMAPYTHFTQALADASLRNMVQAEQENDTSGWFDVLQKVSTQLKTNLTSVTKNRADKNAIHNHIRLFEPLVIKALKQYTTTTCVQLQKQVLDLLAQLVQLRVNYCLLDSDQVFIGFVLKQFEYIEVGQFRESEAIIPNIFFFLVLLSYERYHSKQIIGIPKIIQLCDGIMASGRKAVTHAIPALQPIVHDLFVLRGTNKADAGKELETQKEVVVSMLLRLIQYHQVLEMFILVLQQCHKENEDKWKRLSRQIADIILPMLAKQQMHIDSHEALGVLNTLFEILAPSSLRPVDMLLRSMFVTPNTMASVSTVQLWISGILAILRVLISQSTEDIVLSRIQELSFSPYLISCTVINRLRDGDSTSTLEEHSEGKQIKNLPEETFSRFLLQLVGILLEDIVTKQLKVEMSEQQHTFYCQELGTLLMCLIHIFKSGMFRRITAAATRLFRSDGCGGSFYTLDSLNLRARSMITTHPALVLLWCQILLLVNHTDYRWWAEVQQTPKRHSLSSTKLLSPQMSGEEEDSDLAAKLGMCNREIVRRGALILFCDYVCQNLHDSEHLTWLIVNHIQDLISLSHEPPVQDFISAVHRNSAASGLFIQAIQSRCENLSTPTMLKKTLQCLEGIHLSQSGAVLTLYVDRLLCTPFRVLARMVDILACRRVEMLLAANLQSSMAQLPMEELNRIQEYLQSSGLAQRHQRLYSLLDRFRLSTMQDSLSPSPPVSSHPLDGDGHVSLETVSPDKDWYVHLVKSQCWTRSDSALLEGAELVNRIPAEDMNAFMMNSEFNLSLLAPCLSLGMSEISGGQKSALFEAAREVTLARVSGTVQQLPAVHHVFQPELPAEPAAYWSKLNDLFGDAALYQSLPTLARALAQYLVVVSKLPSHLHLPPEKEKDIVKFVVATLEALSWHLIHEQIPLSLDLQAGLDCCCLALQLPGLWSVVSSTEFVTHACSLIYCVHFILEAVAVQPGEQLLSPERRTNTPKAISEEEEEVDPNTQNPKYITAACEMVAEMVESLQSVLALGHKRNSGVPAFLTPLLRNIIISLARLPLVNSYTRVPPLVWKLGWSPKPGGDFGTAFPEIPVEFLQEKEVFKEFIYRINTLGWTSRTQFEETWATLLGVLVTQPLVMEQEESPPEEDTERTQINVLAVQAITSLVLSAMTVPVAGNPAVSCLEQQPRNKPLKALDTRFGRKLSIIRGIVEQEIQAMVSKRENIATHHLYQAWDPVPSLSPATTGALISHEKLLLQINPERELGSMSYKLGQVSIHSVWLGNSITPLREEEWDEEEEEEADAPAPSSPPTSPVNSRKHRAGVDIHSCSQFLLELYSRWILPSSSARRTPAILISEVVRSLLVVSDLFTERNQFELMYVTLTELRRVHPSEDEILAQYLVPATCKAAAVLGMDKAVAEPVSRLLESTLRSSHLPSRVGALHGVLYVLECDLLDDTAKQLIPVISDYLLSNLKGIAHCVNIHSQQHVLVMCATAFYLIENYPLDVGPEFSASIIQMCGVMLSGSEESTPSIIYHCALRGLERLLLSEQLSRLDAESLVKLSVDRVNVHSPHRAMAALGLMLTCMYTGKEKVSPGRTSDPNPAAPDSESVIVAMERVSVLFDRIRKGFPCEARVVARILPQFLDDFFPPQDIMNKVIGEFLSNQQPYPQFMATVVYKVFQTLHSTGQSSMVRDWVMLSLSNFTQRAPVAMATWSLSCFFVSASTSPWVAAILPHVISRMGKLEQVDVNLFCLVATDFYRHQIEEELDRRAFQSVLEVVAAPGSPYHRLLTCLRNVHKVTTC
# A number is an active result; i = inactive; nt = no result given; + = active, no number; ! = repeats disagree. Cut-off read from the data, not from the text of the source: active = inhibition above about 50%; inactive = the rest.
SMILES,Pf apPOL inh,mHTT CaM bind
Cn1nc(C(=O)NCc2ccc(F)cc2)c2c1CCN(C(=O)c1ccc(Cl)cc1)C2,i,i
CCn1cc(Cl)c(/C=C/C(=O)c2cnn(C)c2)n1,nt,i
S=C1NC2(CCCC2)NN1c1ccccc1,i,nt
O=C(CN1C(=O)C(c2ccc(F)cc2)=NC12CCCCC2)Nc1ccc(Cl)cc1,i,77
COc1nccnc1NC1CCN(S(C)(=O)=O)CC1,i,i
O=[N+]([O-])c1ccc(-c2nc(C=C3C=Nc4ccccc43)c(O)o2)cc1,i,i
NS(=O)(=O)c1ccc(CCNC(=O)CSc2ncnc3c2sc2ccccc23)cc1,i,i
COCCn1cc2c3c(cccc31)CN(C(=O)c1ccc(C)c(F)c1)CC2,i,53
CCOc1ccccc1CNC(=O)CC1CCN(C(=O)C2CCCCC2)CC1,i,i
CC(C)NC(=O)c1ccc2ncc3c(=O)n(-c4ccc(Cl)cc4)[nH]c3c2c1,i,51.4
O=C(COc1ccc2c(c1)OCO2)NCCOc1ccc(-c2ccccn2)nn1,i,100.3
Cn1c(C(=O)N2CCC(N3CCCCC3)CC2)cc2c1CCN(Cc1ccccc1)C2,i,i
CN1CCc2cc(C(CNC(=O)C(=O)Nc3cccc(C(F)(F)F)c3)N(C)C)ccc21 (stereo not drawn),i,52.7
COc1ccc(Cl)cc1NC(=O)N1CCn2cccc2C1Cc1ccccc1 (stereo not drawn),i,62
Cc1[nH]c2ccccc2c1CCNC(=O)/C(=C/c1ccc2c(c1)OCO2)NC(=O)c1ccccc1,i,75
CC(C)(C)c1ccc(C(=O)ON=C2C(C)(C)C3CC[C@]2(C)C3)cc1,i,nt
CCOc1ccc(N=C/C(=C\Nc2ccc(OCC)cc2)c2ccccc2)cc1,i,i
COc1ccc(N2C(=O)C3CCCN3C2c2ccccc2OC)cc1 (stereo not drawn),i,i
COc1ccc(C)cc1NC(=O)N1CCN(c2ccc(-c3ccc4c(c3)OCO4)nn2)CC1,i,i
CCOc1cc(/C=C2\C(=O)ON=C2C)ccc1OCc1ccccc1,i,i
CS(=O)(=O)N1CCN(c2ccc([N+](=O)[O-])c(Sc3nnnn3-c3ccccc3)c2)CC1,i,i
COc1cc(/C=C2\SC(=Nc3ccccc3)NC2=O)cc(OC)c1O,i,74
NC(=O)CSc1nc2c(c(=O)n1-c1ccccc1)SCC2,i,i
CCOC(=O)C1CCc2sc(NC(=O)c3n[nH]c4ccccc34)nc21 (stereo not drawn),i,98
Cc1sc2c(c1C)C(=O)NC1(N2)C(=O)N(Cc2ccccc2F)c2ccccc21 (stereo not drawn),i,53
SMILES,Pf apPOL inh,mHTT CaM bind
COc1ccc(NC(=O)N2CCN(c3ccc(-n4nc(C)cc4C)nn3)CC2)cc1,i,i
Cn1cc(C(=O)Nc2ccc3c(c2)CCC3)c2ccccc2c1=O,i,50
COc1cc(Nc2ncc3c(n2)CCN(Cc2ccc(F)cc2)C3)cc(OC)c1,i,i
COc1ccc2nc(NC(=O)C3CC(=O)N(CCc4c[nH]c5ccc(C)cc45)C3)sc2c1 (stereo not drawn),i,85
Cc1ccc(C(=O)N2CCN(c3cc(C)ccc3F)C(=O)C2C)cc1 (stereo not drawn),i,i
Cc1ccc2nc3c(cc(C(=O)NCCc4ccccc4)c(=N)n3Cc3ccco3)c(=O)n2c1,i,56
N#CC(=CNc1ccc(F)cc1)C(=O)C1CC1,i,nt
O=C(c1ccc(Cl)c(Cl)c1)N1CCN(c2ccc([N+](=O)[O-])c(N3CCOCC3)c2)CC1,i,i
O=C1C(=Cc2ccc(Br)cc2)Oc2c1ccc(O)c2CN1CCCC1,i,i
CC1(C)C(C=C(Cl)Cl)C1C(=O)Nc1ccccc1Cl (stereo not drawn),i,i
CCCCCOc1ccc(C(=O)Oc2ccc3c(c2)Cc2cc(CCCCC)ccc2-3)cc1,i,nt
COCCN=C1Nc2ccccc2NC12CCCN(C(=O)Cc1c[nH]c3ccccc13)C2 (stereo not drawn),i,i
COc1ccc(CC2SC(=Nc3ccccc3)NC2=O)cc1 (stereo not drawn),i,i
COc1ccc(NC(=O)C2CC(=O)N(c3ccc(C)c(Cl)c3)C2)cc1 (stereo not drawn),i,i
O=C1C(=CC=Cc2ccccc2)Oc2c1ccc(O)c2CN1CCOCC1,i,62
O=C(CSc1nnc(-c2ccco2)c(-c2ccco2)n1)Nc1cccc(Br)c1,i,100
COc1ccc(-c2[nH]n(-c3nc4ccccc4s3)c(=O)c2C=NCCN2CCOCC2)cc1,i,68
COc1ccc(N2CCN(c3nc(C(=O)N4CCCC4)cs3)CC2)cc1,i,i
O=S(=O)(Nc1ccc(N2CCOCC2)cc1)c1ccc(Cl)cc1,i,i
CCOC(=O)N1CCC(NC=C(C#N)S(=O)(=O)c2cccnc2)CC1,i,nt
CCc1nnc2c(NC(=O)c3ccc(C(C)C)cc3)cccn12,i,i
CCc1nc(-c2c(C)cc(C)nc2NC(=O)c2cccc(Br)c2)no1,i,i
Clc1ccccc1-c1nc(COc2ccc3c(c2)OCO3)no1,i,i
O=[N+]([O-])c1ccc(Nc2ccc(F)cc2)cc1,i,nt
CCc1ccccc1NC(=O)N1CC(C)C(c2nc(-c3ccccc3)no2)C1 (stereo not drawn),i,i
SMILES,Pf apPOL inh,mHTT CaM bind
CCOc1ccc(S(=O)(=O)N(C(=O)c2ccncc2)c2ccc3oc4c(c3c2)CCCC4)cc1,i,i
CC(=O)Nc1c2c(nn1-c1cccc(Cl)c1)CSC2,i,i
O=C(c1ccccc1Cl)N1CCCN(C2CCN(Cc3ccc(F)cc3)C2=O)CC1 (stereo not drawn),i,57.5
Cc1ccc(/C=C2\Sc3ccccc3C2=O)cc1[N+](=O)[O-],i,i
Cc1cc(NC(=O)c2ccc(-n3ccnc3)nn2)no1,i,54
Cc1sc(N)nc1-c1c[nH]c2ccccc12,i,94
O=C(C1CC1)N1CCCC(c2ccnc(Nc3cccc(F)c3)n2)C1 (stereo not drawn),i,i
COC(=O)c1ccc(C(=O)Nc2nnc(Cc3ccc4c(c3)OCO4)o2)cc1,i,57
Cc1ccc(C2=NN(C(=O)CN3CCC(C(N)=O)CC3)C(c3ccc(C)cc3)C2)cc1 (stereo not drawn),i,57
O=C(NCCc1ccccc1)NCCC1CCN(S(=O)(=O)c2ccc(F)cc2)CC1,i,i
O=c1ccc(-c2cccnc2)nn1CCNS(=O)(=O)c1ccc2c(c1)OCCO2,i,i
O=C1C(=O)N(CCc2ccccc2)c2ccc(Cl)cc21,i,i
CCOc1ccccc1C1CC(c2ccc(I)cc2)Nc2ncnn21 (stereo not drawn),i,54
CC(=O)c1ccc(NC(=O)C(CC(C)C)N2C(=O)c3ccccc3C2=O)cc1 (stereo not drawn),i,i
COc1ccc(NC(=O)c2c(Cl)cc(Cl)nc2Cl)cc1,i,i
COc1ccc(OC)c(S(=O)(=O)NCCC2CCN(C(=O)c3ccc(C)cc3)CC2)c1,i,63
Cc1nn2c(N)cc(-c3ccccc3)nc2c1-c1ccccc1,i,83.3
CC(C)c1ccc(N=Cc2c[nH]c3ccccc23)cc1,i,i
O=C(CN1CCOCC1)N1N=C(c2ccccc2)CC1c1ccc(Cl)cc1 (stereo not drawn),i,i
CC1CCCN(CC2CCN(S(=O)(=O)c3ccc4c(c3)CCC4)CC2)C1 (stereo not drawn),i,i
CC(=O)Nc1ccc(-c2noc(C3CCN(C(=O)c4cccc(N(C)C)c4)CC3)n2)cc1,i,i
COc1ccccc1-c1nnc(NC(=O)COc2ccccc2)o1,i,77
Cn1nc(-c2nc(Cc3ccccc3)no2)c2c1CCN(C(=O)Cc1ccsc1)C2,i,i
CCOC(=O)c1noc(C)c1-c1csc(NN=Cc2ccccc2Cl)n1,i,nt
O=C(NC1CCN(Cc2ccccc2)CC1)c1cccn2c(=O)c3cc(Cl)ccc3nc12,i,i

# Screening data (PubChem)
